# Assay results as given in PMC11062922 (Nature Chemical Biology, 2023).
# Where two headings read alike, the source gives them in different places.
# Columns and labels:
# ABL1 = test system: ABL1; design: species or system human, MV4-11 + K-562 + COLO205 + SK-N-BE2 + OVCAR-8; conditions: read-out: apparent Kd, n = 1
# ABL2 = test system: ABL2; design: species or system human, MV4-11 + K-562 + COLO205 + SK-N-BE2 + OVCAR-8; conditions: read-out: apparent Kd; compound concentrations:100 nM and 1000 nM (sheet 'Samples'); n = 1
# LCK = test system: LCK; design: species or system human, MV4-11 + K-562 + COLO205 + SK-N-BE2 + OVCAR-8; conditions: read-out: apparent Kd, n = 1
# PTK6 = test system: PTK6; design: species or system human, MV4-11 + K-562 + COLO205 + SK-N-BE2 + OVCAR-8; conditions: read-out: apparent Kd, n = 1
# RIPK2 = test system: RIPK2; design: species or system human, MV4-11 + K-562 + COLO205 + SK-N-BE2 + OVCAR-8; conditions: read-out: apparent Kd, n = 1
# BCR = test system: BCR; design: species or system human, MV4-11 + K-562 + COLO205 + SK-N-BE2 + OVCAR-8; conditions: read-out: apparent Kd; compound concentrations:100 nM and 1000 nM (sheet 'Samples'); n = 1
# CLK1 = test system: CLK1; design: species or system human, MV4-11 + K-562 + COLO205 + SK-N-BE2 + OVCAR-8; conditions: read-out: apparent Kd; compound concentrations:100 nM and 1000 nM (sheet 'Samples'); n = 1
# CLK4 = test system: CLK4; design: species or system human, MV4-11 + K-562 + COLO205 + SK-N-BE2 + OVCAR-8; conditions: read-out: apparent Kd; compound concentrations:100 nM and 1000 nM (sheet 'Samples'); n = 1
# FYN = test system: FYN; design: species or system human, MV4-11 + K-562 + COLO205 + SK-N-BE2 + OVCAR-8; conditions: read-out: apparent Kd; compound concentrations: 100 nM and 1000 nM (sheet 'Samples'), CATDS: 5.8520288071811297E-2; n = 1
# HCK = test system: HCK; design: species or system human, MV4-11 + K-562 + COLO205 + SK-N-BE2 + OVCAR-8; conditions: read-out: apparent Kd; compound concentrations: 100 nM and 1000 nM (sheet 'Samples'), CATDS: 0.224802192402594; n = 1
# RIPK3 = test system: RIPK3; design: species or system human, MV4-11 + K-562 + COLO205 + SK-N-BE2 + OVCAR-8; conditions: read-out: apparent Kd; compound concentrations: 100 nM and 1000 nM (sheet 'Samples'), CATDS: 5.1839194955901301E-2; n = 1
# YES1 = test system: YES1; design: species or system human, MV4-11 + K-562 + COLO205 + SK-N-BE2 + OVCAR-8; conditions: read-out: apparent Kd, n = 1
# GAK = test system: GAK; design: species or system human, MV4-11 + K-562 + COLO205 + SK-N-BE2 + OVCAR-8; conditions: read-out: apparent Kd; compound concentrations:100 nM and 1000 nM (sheet 'Samples'); n = 1
# Q6ZSR9 = Q6ZSR9 (human, UniProt Q6ZSR9); design: species or system MV4-11 + K-562 + COLO205 + SK-N-BE2 + OVCAR-8; conditions: read-out: apparent Kd; compound concentrations:100 nM and 1000 nM (sheet 'Samples'); n = 1
# RET = test system: RET; design: species or system human, MV4-11 + K-562 + COLO205 + SK-N-BE2 + OVCAR-8; conditions: read-out: apparent Kd; compound concentrations:100 nM and 1000 nM (sheet 'Samples'); n = 1
# TNK1 = test system: TNK1; design: species or system human, MV4-11 + K-562 + COLO205 + SK-N-BE2 + OVCAR-8; conditions: read-out: apparent Kd; compound concentrations:100 nM and 1000 nM (sheet 'Samples'); n = 1
# [1] = compound concentrations:100 nM and 1000 nM (sheet 'Samples')
# Sequence of Q6ZSR9 (Q6ZSR9 whole entry, looked up): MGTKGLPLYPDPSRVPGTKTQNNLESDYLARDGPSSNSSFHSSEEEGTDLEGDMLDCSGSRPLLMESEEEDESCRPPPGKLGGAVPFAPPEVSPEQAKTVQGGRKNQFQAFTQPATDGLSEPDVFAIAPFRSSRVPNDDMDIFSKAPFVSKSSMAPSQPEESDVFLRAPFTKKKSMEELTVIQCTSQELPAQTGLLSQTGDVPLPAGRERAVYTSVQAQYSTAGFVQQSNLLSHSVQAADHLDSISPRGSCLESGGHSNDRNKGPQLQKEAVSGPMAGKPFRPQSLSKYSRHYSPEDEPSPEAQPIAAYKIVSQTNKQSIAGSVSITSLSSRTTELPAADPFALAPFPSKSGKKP
smiles,measurement,setting,value
Cn1cc(-c2cnc(N)c3c(-c4ccc5c(c4)CCN5C(=O)Cc4ccccc4)csc23)cn1 [GSK2593074A],potency estimated from few doses,ABL1; [1],563 nM
same,potency estimated from few doses,ABL2,641 nM
same,potency estimated from few doses,LCK; [1],554 nM
same,potency estimated from few doses,PTK6; [1],1340 nM
same,potency estimated from few doses,RIPK2; [1],120 nM
CC(=O)c1c(-c2ccncc2)[nH]c(-c2ccncc2)c1C [GW493036X],potency estimated from few doses,ABL2,482 nM
same,potency estimated from few doses,BCR,277 nM
same,potency estimated from few doses,CLK1,10.9 nM
same,potency estimated from few doses,CLK4,1.62 nM
same,potency estimated from few doses,RIPK2; [1],1000 nM
COc1cc2nccc(Nc3ccc(Oc4ccccc4)cc3)c2cc1OC.Cl [GI261656A],potency estimated from few doses,"ABL1; compound concentrations: 100 nM and 1000 nM (sheet 'Samples'), CATDS: 4.9234778502166003E-2",661 nM
same,potency estimated from few doses,FYN,360 nM
same,potency estimated from few doses,HCK,23.3 nM
same,potency estimated from few doses,"LCK; compound concentrations: 100 nM and 1000 nM (sheet 'Samples'), CATDS: 9.1462099087555204E-2",115 nM
same,potency estimated from few doses,"PTK6; compound concentrations: 100 nM and 1000 nM (sheet 'Samples'), CATDS: 8.1912311053812595E-2",147 nM
same,potency estimated from few doses,"RIPK2; compound concentrations: 100 nM and 1000 nM (sheet 'Samples'), CATDS: 0.26781417161536297",18.1 nM
same,potency estimated from few doses,RIPK3,542 nM
same,potency estimated from few doses,"YES1; compound concentrations: 100 nM and 1000 nM (sheet 'Samples'), CATDS: 0.10993421284825",78.7 nM
Cn1cc(-c2ccc3c(c2)CCN3C(=O)Cc2cccc(Cl)c2)c2c(N)ncnc21 [GSK2606590A],potency estimated from few doses,"ABL1; compound concentrations: 100 nM and 1000 nM (sheet 'Samples'), CATDS: 0.26932988266552799",1720 nM
Cl.Cn1c(=O)c(Cc2ccc(F)cc2F)cc2cnc(NC3CCOCC3)nc21 [RO3308757-001],potency estimated from few doses,ABL1; [1],1760 nM
same,potency estimated from few doses,ABL2,513 nM
same,potency estimated from few doses,BCR,477 nM
same,potency estimated from few doses,CLK1,779 nM
same,potency estimated from few doses,CLK4,1110 nM
same,potency estimated from few doses,GAK,434 nM
same,potency estimated from few doses,LCK; [1],1220 nM
same,potency estimated from few doses,Q6ZSR9,1840 nM
same,potency estimated from few doses,RET,877 nM
same,potency estimated from few doses,TNK1,177 nM
same,potency estimated from few doses,YES1; [1],805 nM
